The text below walks through data of PMC4552634, “A New Set of Chemical Starting Points with Plasmodium falciparum Transmission-Blocking Potential for Antimalarial Drug Discovery” (PLoS ONE, 2015).

Each structure is given as a SMILES string. Among all 13,000 compounds or so, about 3,200 (25%) showed an effect of 50% or more. This is one part of the list.

The test system of this assay is P. falciparum stage V gametocytes. Set-up: BacTiter-Glo ATP luminescence viability of purified stage V gametocytes in 384-well plates, per cent inhibition versus DMSO. Conditions: 48 h, 5 µM; inhibitor.
For the compound `O=C(Nc1cccc(CN2CCCN(Cc3cccc(O)c3)CC2)c1)c1ccc(-c2ccccc2)cc1` [TCMDC-141848], the “% Inhibition” value is recorded as 31.74%.
For the compound `COc1ccccc1-c1cccc(-c2cccc(NC(=O)c3ccc([N+](=O)[O-])o3)c2)n1` [TCMDC-124800], the “% Inhibition” value is given as 105.3%.
Next, `Cn1cccc1C(=O)C(=O)Nc1cccc(-c2ccc(-c3nc4ccc(C(F)(F)F)cc4[nH]3)cc2)c1` [TCMDC-136910]: 0.09328%.
Next, `COc1ccc(Nc2nccc(-c3ccc(NC(=O)c4cc5cc(F)ccc5[nH]4)cc3)n2)cc1` [TCMDC-133306]: 23.43%.
On to `FC(F)(F)c1ccc2nc(-c3cccc(-c4cccc(CN5CCN(c6ccncc6)CC5)c4)c3)[nH]c2c1` [TCMDC-132911], for which the “% Inhibition” value was -29.28%.
Next, `CC1(C)Cc2c([nH]c3ccccc23)C(CCCCCCCCC2=NC(C)(C)Cc3c2[nH]c2ccccc32)=N1` [TCMDC-137565]: 110.1%; `COc1ccc2nccc([C@@H](O)CN3CCC(NC(=O)c4cc5c(Cl)cc(Cl)cc5[nH]4)CC3)c2c1` [TCMDC-141039]: -18.46%; `CN(C)c1ccc2nc(N)nc(N)c2c1Cl` [TCMDC-137862]: -17.95%.
Turning to `Cc1nc(NCCCn2ccnc2)cc(-c2cncc(-c3ccc(OC(F)(F)F)cc3)c2)n1` [TCMDC-125423], the “% Inhibition” value is 9.398%.
Next, `COc1ccc2ncc(F)c(CCN3CC(O)C(CNCc4ccc5ccccc5c4)C3)c2n1` (stereo not shown) [TCMDC-136528]: 43.95%.
Next, `CCOC(=O)c1sc(C(C)Nc2ccccc2)nc1-c1ccccc1` (stereo not shown) [TCMDC-135642]: 18.56%.
Next, `O=C(Nc1ccc(N2CCCN(Cc3cccc(F)c3)CC2)cc1)c1ccc(F)cc1` [TCMDC-135020]: -31.48%.
On to `Cc1ccc(C(=O)NC2CC2)cc1-c1ccc2c(cnn2S(=O)(=O)c2ccc(F)cc2)c1` [TCMDC-138772], for which the “% Inhibition” value is listed as 31.89%.
To `CCN1CCC(N(CCCCCCc2ccc(C(F)(F)F)cc2)C(=O)Cn2c(CCc3cccc(F)c3F)cc(=O)c3ccccc32)CC1` [TCMDC-141339] belongs 43.24%; to `CO/C(=C\C=C\c1cc2cc(Cl)c(Cl)cc2[nH]1)C(=O)NCCCN1CCN(Cc2ccccc2)CC1` [TCMDC-139257], -24.43%; to `O=C(c1cccs1)N(Cc1cccc(-c2ccc(CNC3CCCC3)cc2)c1)C1CCN(Cc2ccccc2)CC1` [TCMDC-140567], 107%.
To `Cn1nc(-c2ccc(CNC3CCc4ccccc43)cc2)c2cnc(NCCN3CCCC3)nc21` (stereo not shown) [TCMDC-135033] belongs 65.68%; to `CC(C)COc1ccc(Cl)cc1Cc1ccc(-c2nc3c(F)cccc3[nH]2)o1` [TCMDC-136661], 74.56%.
As for `Cc1cc(CN2CC[C@H](NC(=O)c3ccc(Cl)c(Cl)c3)C2)ccc1OC1CCN(C)C1` (stereo partly drawn) [TCMDC-140281], the “% Inhibition” value is on record as 32.63%.
Next, `c1ccc(-c2cc(NCCCCNc3cc(-c4ccccc4)nc4ccccc34)c3ccccc3n2)cc1` [TCMDC-137738]: 98.03%; `COc1cc(SC)c(Br)cc1-c1nc2ccncc2[nH]1` [TCMDC-138164]: -13.77%.
Consider `COc1ccc2ccccc2c1CCCCN1CCN(CC(c2ccc(F)cc2)N2CCC2)CC1` (stereo not shown) [TCMDC-135867], for which the “% Inhibition” value is recorded as 60.92%.
To `CN(c1ccc(NC(=O)Nc2cc(C(F)(F)F)ccc2F)cc1)c1ccnc(NCCN2CCCC2)n1` [TCMDC-141635] belongs 83.6%; to `COc1cc(F)c2ncc(Cl)c([C@H](O)CN3CCC(NCc4cc5c(cn4)OCCO5)CC3)c2c1` [TCMDC-135474], 10.97%; to `Cc1csc2nc(-c3ccccn3)nc(Nc3ccncn3)c12` [TCMDC-138927], 119.9%.
To `COCCN1CCC(N(Cc2ccc(-c3ccc(OC(F)(F)F)cc3)cc2)C(=O)Cn2c(CCc3cccc(F)c3F)cc(=O)c3ccccc32)CC1` [TCMDC-136001] belongs 86.7%; to `CCCCC1(NC(=O)[C@H](CC(C)C)Nc2ccc(C#N)c3ccccc23)CCCCC1` [TCMDC-136624], -52.31%; to `CCCCN1CCN(c2cc(NS(=O)(=O)c3ccc(C(=O)Nc4ccc(C(F)(F)F)cc4)cc3)ccc2OC)CC1` [TCMDC-141777], -10.1%.
In the case of `O=C(NCC1CCN(Cc2ccc(F)cc2)C1)c1cc(-c2cccc(C(F)(F)F)c2)cs1` (stereo not drawn) [TCMDC-134481], the “% Inhibition” value was 39.58%.
`O=C(Nc1ccc2c(c1)CNCC2)c1ccc(-c2ccc(Cl)cc2)cc1` [TCMDC-141479]: the “% Inhibition” value was determined as 71.62%.
To `O=C(Nc1cc(Cl)cc(Cl)c1)c1cc(Cl)c(=O)n(Cc2cccc(Cl)c2)c1` [TCMDC-123809] belongs -55.71%; to `c1cc(-c2cc3ccc(C4=NCCN4)cc3[nH]2)ccc1C1=NCCN1` [TCMDC-137748], 20.42%.
To `COc1ccc(-c2ccc(NC(=O)c3ccccc3)cc2)cc1CN1CCCN(C)CC1` [TCMDC-132535] belongs 93.82%.
To `O=C(NCc1cccnc1)C(c1cc2ccccc2o1)N1CCN(C(c2ccccc2)c2ccccc2)CC1` (stereo not drawn) [TCMDC-141023] belongs 15.45%; to `Cc1nc(N)nc(N)c1OCCCCOc1ccccc1` [TCMDC-131353], -22.41%.
`CN1CCN(Cc2cc(NC(=O)c3ccc(-c4ccc(Cl)cc4Cl)cc3)ccc2-c2ccccc2)CC1` [TCMDC-138839]: the “% Inhibition” value is listed as 21.61%.
To `CSc1ccc2ccccc2c1CCNCCCCNCCc1c(SC)ccc2ccccc12` [TCMDC-137763] belongs 109.4%; to `O=C(Nc1cccc(-c2ccc(-c3nc4ccccc4[nH]3)cc2)c1)c1csnn1` [TCMDC-136901], -10.17%.
To `COc1cc(-c2nc(-c3ccc4c(c3)CCC4=NO)c(-c3ccncc3)[nH]2)ccc1OCCN1CCCCC1` [TCMDC-141257] belongs 22.85%.
To `N#Cc1ccc(N2CCN(Cc3cccc(-c4cccc(-c5nc6cc(F)ccc6[nH]5)c4)c3)CC2)nc1.O=C(O)C(F)(F)F` [TCMDC-133109] belongs -21.69%; to `O=C(C=Cc1ccc(Cl)c(Cl)c1)NCCCCCN1CCC(CCNS(=O)(=O)c2ccc(Br)cc2)CC1` [TCMDC-139586], 95.36%.
As to `COc1cc(C(=O)N2N=C(c3c(-c4ccccc4)c4cc(Br)ccc4[nH]c3=O)CC2c2cccc([N+](=O)[O-])c2)cc(OC)c1OC` (stereo not shown) [TCMDC-124218], the “% Inhibition” value is given as 43.01%.
Next, `CCOC(=O)c1c(-c2ccccc2)[nH]c2c(sc3ccccc32)c1=O` [TCMDC-131540]: 7.736%.
Next, `CN1CCc2ccc(NC(=O)Nc3ccc(Cl)c(Cl)c3)cc2C1` [TCMDC-133728]: 0.1652%; `O=C(N/C=N/c1cc([N+](=O)[O-])c(-c2ccncc2)n1-c1ccccc1)c1cccc(O)c1` [TCMDC-125648]: -19.59%; `CN(C)Cc1cccc(-c2ccc3ccnc(N)c3c2)c1` [TCMDC-136795]: 100.3%.
To `O=C1COc2ccc(CNC3CCC(O)(CCc4ccnc5cc6c(cc45)OCCO6)CC3)nc2N1` (stereo not drawn) [TCMDC-141941] belongs 32.09%; to `Cc1cc(C(=O)Nc2ccc3c(c2)CCN3C2CCN(Cc3cccc4cc[nH]c34)C2)no1` (stereo not shown) [TCMDC-135085], 42.96%.
Consider `COc1ccc2nccc([C@@H](O)CN3CCC(NCc4ccc5c(c4)NC(=O)CS5)CC3)c2c1` [TCMDC-141058], for which the “% Inhibition” value is on record as 3.469%.
To `C[C@@H](Oc1cc(-n2cnc3cc(SCCN4CCN(C)CC4)ccc32)sc1C(N)=O)c1ccccc1Cl` [TCMDC-135452] belongs 29.32%; to `COc1ccc(NC(=O)c2ccc(Br)c(C)c2)cc1N1CCN(Cc2ccccc2)CC1` [TCMDC-139031], -19.8%; to `CN(c1ccc(C(=O)N[C@@H](CCC(=O)O)C(=O)O)cc1)S(=O)(=O)c1ccc2nc(N)[nH]c(=O)c2c1` [TCMDC-137344], 2.989%.
To `COc1cc2c(cc1OCCN1CCC(N)CC1)N(C(=O)/C=C/c1ccccc1Cl)CC2` [TCMDC-140969] belongs 75.81%.
For the compound `O=c1cc(NCCCNCc2ccc(C(F)(F)F)cc2F)[nH]c2ccccc12` [TCMDC-139427], the “% Inhibition” value is 7.285%.
With `COc1cc(NCC(C)CNCc2cn(Cc3ccccc3)c3ccccc23)nc2ccccc12` (stereo not drawn) [TCMDC-140496], the “% Inhibition” value is given as 91.67%.
Next, `COc1cc(NCCCNC(=O)c2ccc(Cl)c(Cl)c2)nc2ccccc12` [TCMDC-140373]: -10.34%; `COc1ccc(-c2cnc3[nH]cc(-c4ccc(CCC(=O)O)cc4)c3c2)cn1` [TCMDC-136240]: 35.75%; `CC(C)c1cccc(C(C)C)c1NC(=O)NNC(=O)c1ccc(CCN2CCC(c3nc(COCC(F)(F)F)c(-c4ccc(F)cc4)o3)CC2)cc1` [TCMDC-131908]: -22.37%.
Next, `Cc1cccc(CNc2ncc(C)c(NCCC(=O)Nc3ccccc3)n2)c1` [TCMDC-134848]: 47.31%; `COc1ccc(OC)c(NC(=O)C2c3ccccc3C(=O)N(CC(C)C)C2c2cccs2)c1` (stereo not drawn) [TCMDC-124759]: 26.61%.
In the case of `Cc1cc(Nc2ccncc2)n2nc(C)c(-c3ccccc3Cl)c2n1` [TCMDC-124918], the “% Inhibition” value amounted to 99.62%.
In the case of `CCCc1cc(Cc2cnc(N)nc2N)ccc1OCCCCCC(=O)O` [TCMDC-137231], the “% Inhibition” value is reported as -22.54%.
Next, `O=C(O)C(F)(F)F.OCC1CCN(Cc2ccc(-c3ccc(-c4nc5cc(C(F)(F)F)ccc5[nH]4)s3)cc2)CC1` [TCMDC-133120]: 54.7%; `Cc1cc(N[C@@H](Cc2ccccc2)C(=O)NCc2cccc(F)c2)nc(NCCc2cccnc2)n1` [TCMDC-134817]: 63.38%; `Clc1ccc2nccc(N3CCC(CN4CCC(c5c[nH]c6ccccc56)CC4)CC3)c2c1` [TCMDC-134281]: 0.1691%.
Next, `CCOC(=O)CNC(=O)c1cc(=O)c2ccccc2o1` [TCMDC-131778]: 11.83%; `CCCCCCOc1ccc(C(=O)N[C@H]2CCN(CCCCCNC(=O)/C=C/c3ccc(Cl)c(Cl)c3)C2)cc1` [TCMDC-139564]: 40.4%.
To `COc1cc2nc(C)nc(Nc3cccc(Br)c3)c2cc1OC` [TCMDC-131939] belongs -0.682%; to `CC(=O)c1cc(N2CCCC2)ccc1N` [TCMDC-125017], -63.54%.
In the case of `O=S(=O)(NCCN1CCCC1)c1ccc(-c2ccc(CNCc3ccsc3)cc2)s1` [TCMDC-132285], the “% Inhibition” value was 78.64%.

By % Inhibition is commonly meant the drop in the measured response relative to a control, in per cent.
